Measurements reported in PubChem BioAssay (NCI).
“And” between values parts separate entries of the source, which are not always exact repeats. Equal entries are not always repeated. The panel holds about 83,000 compounds, 20% with a hit somewhere; the sample as a whole holds those more often.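 Cells were grown in 96-well plates and exposed to the test compound at a single concentration for 48 hours; results are reported as percent growth, with values below 10 considered active.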 Unmarked numbers belong to inactive results. The source made the active and inactive calls.

Experiments:
Experiment in all cases: NCI-60 one-dose screen, 48 h (100 = growth as untreated, 0 = no growth, -100 = all killed)
Settings in all cases: 10 µM unless noted
[1] = system: SK-MEL-2 melanoma
[2] = system: EKVX NSCLC
[3] = system: SN12C renal
[4] = system: UO-31 renal
[5] = system: TK-10 renal
[6] = system: ACHN renal
[7] = system: CAKI-1 renal
[8] = system: A498 renal
[9] = system: CCRF-CEM leukemia
[10] = system: MOLT-4 leukemia

Row | Compound | growth [1] | growth [2] | growth [3] | growth [4] | growth [5] | growth [6] | growth [7] | growth [8] | growth [9] | growth [10]
1 | O=C(Nc1ccc2ccccc2c1)c1cc2ccccc2cc1O | 79.3% | 99.7% | 89.2% | 58.8% | 103% | 89.2% | 87.1% | 90.4% | 75% | 82.2%
2 | O=C1OCC2=C1C(c1cccc(C(F)(F)F)c1)c1cc3c(cc1N2CCO)CCC3 (stereo not given) | 9.34% (active) | 40.7% | 24.9% | 35.5% | 53.9% | 23.4% | 26.9% | 1.23% (active) | 6.63% (active) | 7.83% (active)
3 | COc1cc(C=O)ccc1Oc1ccc([N+](=O)[O-])cc1[N+](=O)[O-] | 96.9% | 105% | 99.8% | 83.3% | 106% | 106% | 107% | 95.2% | 82.9% | 100%
4 | Clc1ccc2c(NCCN3CCN(c4ccnc(N5CCCC5)n4)CC3)ccnc2c1 | 92.4% | 63% | 57.2% | 25.8% | 52.5% | 55.6% | 27.7% | 51.5% | 51.1% | 47.2%
5 | CCCCCCCCN(CCCCCCCC)CC(O)c1cc(Cl)ccc1OC (stereo not given) | 80.1% | 59.9% | 75.4% | 52.3% | 96.4% | 71.5% | 62.3% | 54.8% | 92.8% | 79.3%
6 | COc1ccc(/C(C)=C(\c2ccc(OCCN3CCCCCC3)cc2)c2ccc(OC(=O)C3CCCCC3)cc2)cc1 | -78.3% (active) | -25.3% (active) | -87.2% (active) | -96.9% (active) | -79.2% (active) | -88.5% (active) | -34.4% (active) | -3.54% (active) | -31.5% (active) | -13.7% (active)
7 | N=C(N)c1ccc(-c2ccc(-c3ccc(F)cc3)s2)nc1 | 101% | 79.3% | 75.3% | 74.1% | 108% | 76% | 65.4% | 79% | 47.8% | 26.3%
8 | Nc1ccccc1SC(CC(=O)c1ccccc1)c1ccc([N+](=O)[O-])cc1 (stereo not given) | 137% and 87.4% | 97.1% | 94% and 92.5% | 55.1% and 39.2% | 118% and 109% | 99.8% and 93.6% | 70.2% and 91.7% | 94.6% and 99.5% | 69.2% and 51.9% | 82.3% and 61.6%
9 | Cc1nc2sc(C(=O)Nc3cccc4ncccc34)c(N)c2cc1C(C)O (stereo not given) | 35.3% | 88.4% | 91.8% | 81.5% | 103% | 93.4% | 89.7% | 48.1% | 54.4% | 64%
10 | CN1C(=O)/C(=C/c2ccc(C(=O)Nc3ncc(Cc4ccccc4Cl)s3)cc2)SC1=S | 101% | 75.6% | 68.6% | 63.5% | 83.6% | 52.1% | 34.1% | 60.7% | 73.7% | 82.1%
11 | COc1ccc2c(c1)CC[C@@H]1[C@@H]2CC[C@]2(C)C3C(=CCC4C(=O)N(c5ccccc5)C(=O)C43)C[C@@H]12 (stereo not given in full) | 95.7% | 93% | 108% | 74.3% | 105% | 80.8% | 71.7% | 114% | 66.7% | 74.2%
12 | CCOC(=O)c1c(-c2ccc(C)cc2)c(C#N)c(=O)n(-c2cccc(C(F)(F)F)c2)c1N | 116% | 98.8% | 95.1% | 81.6% | 112% | 96.7% | 91.2% | 106% | 101% | 104%
13 | Cc1ccc(-c2nc3nc(-c4ccc(F)cc4)nc(N4CCCNCC4)c3o2)cc1 | -61.2% (active) | -75.6% (active) | -91.2% (active) | -88.5% (active) | -93.8% (active) | -99.3% (active) | -95.4% (active) | 77.5% | -77.7% (active) | -61.1% (active)
14 | C=CCOc1ccc(/C=C2\SC(=S)N(CCc3ccc(O)cc3)C2=O)cc1 | 106% | 91.4% | 84.4% | 61.3% | 106% | 94% | 71.2% | 65.6% | 5.72% (active) | 40.4%
15 | Cc1ccc(S(=O)(=O)OC[C@@]2(C)CC[C@]3(C)CC[C@]4(C)C(=CC[C@@H]5[C@@]6(C)CCCNC(C)(C)[C@@H]6CC[C@]54C)[C@@H]3C2)cc1 | -59% (active) | 9.58% (active) | -88.3% (active) | -2.29% (active) | -61.1% (active) | -100% (active) | -92.4% (active) | 86.8% | -28.6% (active) | -42.1% (active)
16 | O=C1/C(=C/c2ccccc2)CN(C(=O)C(Cl)Cl)C/C1=C\c1ccccc1 | 38.4% | 12.2% | -40.7% (active) | -52.8% (active) | 59.5% | -74.6% (active) | 4.64% (active) | 4.17% (active) | 8.2% (active) | 4.99% (active)
17 | CCCCC1COc2cccc3c2N1C=C/C3=C\C(=O)N(C)c1cccc(Cl)c1 (stereo not given) | 121% | 95.8% | 94.2% | 78% | 112% | 98.5% | 78.9% | 94.6% | 97.2% | 86.6%
18 | C/C(=C(\c1ccc(OCCN2CCOCC2)cc1)c1ccc(OC(=O)C2CCCCC2)cc1)c1ccc(Cl)cc1 | 92.6% | 94.1% | 94.7% | 81.8% | 96.4% | 104% | 77.9% | 92.6% | -24.6% (active) | 91.1%
19 | CCOC(=O)c1nnn(Cc2cc(=O)oc3c2ccc2ccccc23)c1C | 110% | 105% | 96.7% | 77.3% | 101% | 97.9% | 98% | 108% | 88.2% | 108%
20 | O=C1C=CC(=O)N1c1ccc2ccccc2c1 | 98.2% and 101% | 112% and 95% | 99.3% and 91.1% | 68.3% and 72.8% | 96.2% and 36.7% | 38% and 50.3% | 53.7% and 83% | 101% | 41.3% and 33.4% | 49.7% and 37.1%
21 | Fc1ccccc1-c1cnn2cc(-c3ccccc3)cnc12 | 107% | 103% | 92.1% | 85.6% | 104% | 101% | 88.8% | 87.8% | 93.3% | 98.1%
22 | O=C1/C(=C/c2ccc(-c3ccccc3C(F)(F)F)o2)SC(=S)N1CCc1ccc(O)cc1 | 70.1% | 75.3% | 66.6% | 40.1% | 83.1% | 66.3% | 33.8% | 79.1% | 11.9% | 17.5%
23 | O=C1C=C(Nc2ccccc2)c2ncccc2C1=O | -66.8% (active) | -85.3% (active) | -88.8% (active) | -98.6% (active) | -96.9% (active) | -98.3% (active) | -95.9% (active) | -87.5% (active) | -29.9% (active) | -49.6% (active)
24 | CN(C)CC1(C)Cc2ccsc2C1O (stereo not given) | 108% and 110% | 103% and 92.3% | 110% and 111% | 94.2% and 87.3% | 105% and 94.1% | 99.6% and 106% | 106% and 103% | 97.9% and 95.5% | 94.8% | 99.9% and 86.4%
25 | COc1cc2cc(NCc3ccncc3)nc(C)c2cc1OC | 100% | 96.3% | 97.1% | 89.8% | 83.5% | 101% | 82.3% | 72.4% | 112% | 109%
26 | Cc1c(O)c(O)cc2c3c(oc12)CC(c1ccc2c(c1)OCO2)CC3=O (stereo not given) | 83.8% | 79% | 94.9% | 56% | 115% | 75.9% | 98.6% | 102% | 69.3% | 84.4%
27 | CC(Sc1ccccc1)C(=O)O (stereo not given) | 116% | 94.2% | 103% | 94.9% | 102% | 104% | 76.5% | 88.7% | 93.9% | 141%
28 | O=C(Oc1ccc(CO[N+](=O)[O-])cc1)c1ccccc1 | -72.3% (active) | -99.9% (active) | -87.6% (active) | -90.4% (active) | -96.9% (active) | -84.7% (active) | -97% (active) | -71.5% (active) | -47.4% (active) | -50.1% (active)
29 | CCCCCCCCCCCCCCCC(=O)O[C@@H]1[C@@H](O)[C@@H](O)C([C@H](NC(=O)[C@@H]2C[C@@H](CCC)CN2C)[C@H](C)Cl)O[C@@H]1SC (stereo not given in full) | 112% | 100% | 104% | 77.2% | 115% | 95.4% | 96% | 101% | 101% | 103%
30 | Nc1n[nH]c2cccc(C#Cc3cccc(NC(=O)c4ccc(N5CCOCC5)c(C(F)(F)F)c4)c3)c12 | -7.56% (active) | 18.4% | 9.03% (active) | -31.7% (active) | 16.5% | -0.609% (active) | 9.52% (active) | -34.3% (active) | 10.5% | 7.67% (active)
